Compound activity deposited in PubChem by National Center for Advancing Translational Sciences (NCATS).
SMN2 splice enh = SMN2 splice variant enhancement. HEK293 SMN2-luciferase splicing reporter, luminescence, 30-36 h. Potency, µM (top dose mostly 46.1 µM), for the others: top-dose activity change, positive = activation, actives largely listed as activators. 2.8% of 210,000 active; also: % of control where 0% means no effect; nearly all actives have a fitted effect of over 55% in size
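qHTS luciferase splicing reporter: luminescence rises when SMN2 exon 7 is included in transfected HEK293 cells. Compound exposure lasted 30-36 h at 37C, with 4.5 mM final sodium butyrate as control, followed by a ONE-Glo read.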
Rab9 prom act = Rab9 promoter activation; Huh7 Rab9 promoter-luciferase reporter, luminescence, 24 h; Potency, µM (highest dose often 9.22 µM), for inactives: at the top dose activation, negative = inhibition, usual class: activators; 2.8% of 320,000 active; AID 485297; also: % of control where 0% means no effect; nearly all actives have a fitted effect of over 60% in size
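Huh7 reporter line, Rab9 promoter upstream of luciferase. Compound exposure 24 h at 37 °C in reduced-serum medium with 10% FBS. Read-out: luminescence.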
FLuc counter = firefly luciferase modulation, counter-screen for miR-21 project; 6.9% of 360,000 active; Potency, µM (top dose mostly 57.5 µM), for the others: top-dose activity change, negative = inhibition, most hits filed as inhibitors; purified FLuc, Km substrates, luminescence inhibition;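 also: plate controls were vehicle for no effect and reference inhibitor for full effect; nearly all actives have a fitted effect of over 55% in size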
Target sequence (P08659 whole entry, looked up): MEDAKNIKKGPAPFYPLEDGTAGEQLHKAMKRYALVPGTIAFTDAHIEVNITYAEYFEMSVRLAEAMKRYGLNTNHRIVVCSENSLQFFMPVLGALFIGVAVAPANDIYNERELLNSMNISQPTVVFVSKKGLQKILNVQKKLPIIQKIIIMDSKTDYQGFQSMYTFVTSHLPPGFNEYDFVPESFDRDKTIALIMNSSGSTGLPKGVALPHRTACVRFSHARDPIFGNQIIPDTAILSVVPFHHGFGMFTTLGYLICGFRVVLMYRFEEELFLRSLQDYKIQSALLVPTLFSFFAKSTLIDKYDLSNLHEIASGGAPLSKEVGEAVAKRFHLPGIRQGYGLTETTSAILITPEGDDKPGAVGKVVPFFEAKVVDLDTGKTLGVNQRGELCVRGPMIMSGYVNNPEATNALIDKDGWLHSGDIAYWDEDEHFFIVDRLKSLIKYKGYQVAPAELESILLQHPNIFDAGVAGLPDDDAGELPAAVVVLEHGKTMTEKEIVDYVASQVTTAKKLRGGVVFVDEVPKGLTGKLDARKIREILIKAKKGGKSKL
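Purified P. pyralis luciferase (10nM final) with 10uM D-luciferin and 10uM ATP (Km levels) in 50mM Tris acetate pH 7.5, 10mM Mg acetate, 0.01% Tween-20, 0.05% BSA; qHTS 6-point titration, ~60 µM downward; luminescence read.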
KinaseGlo FLuc = Kinase-Glo luciferase inhibition (counter-screen); 0.28% of 200,000 active; AID 1379; Potency, µM (series often up to 38.3 µM), for the others: at the top dose activity change, negative = inhibition, hits mostly inhibitors; Q27757; Kinase-Glo luciferase, ATP luminescence, 8 min; also: % is scaled to controls: 0 for no effect and ±100 for the full control effect; nearly all actives have a fitted effect of over 60% in size
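Recombinant Kinase-Glo luciferase, 10 uM ATP (linear range), luciferin; imidazole pH 7.2 / KCl / MgCl2 / Tween / BSA buffer; 8 min RT; luminescence.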
NPC1 promoter act = activates the NPC1 promoter | Potency, µM (series often up to 9.22 µM), for inactives: top-dose activation, actives largely listed as activators | Huh7 NPC1 promoter luciferase reporter, 24 h | 2.4% of 320,000 active; also: % of control where 0% means no effect; nearly all actives have a fitted effect of over 60% in size
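Huh7 cells stably carrying NPC1 promoter–luciferase, plated in Opti-MEM with 10% FBS for 2 h, were exposed to compound in DMSO for 24 h at 37 °C; luciferase reagent was added for 10 min and luminescence read.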
Starred values were filed as active, the others as inactive; ? = inconclusive; / = not tested or not shown; [ ] = another dose, or the depositor's remark. Most compounds without a hit are left out; they make up all but 7.3% or so of the library. Calls follow the shape of the dose curve; as a rule, active = well fitted curve in the direction sought with a large enough effect; inconclusive = small, poorly fitted or top-dose-only effect, or another doubt; inactive = no such curve, though single readings can be large; an effect the other way counts as inactive or inconclusive. Potency is read from the fitted curve at half-maximal effect.

SMILES	SMN2 splice enh	Rab9 prom act	FLuc counter	KinaseGlo FLuc	NPC1 promoter act
O=C(c1cc(-c2ccc(Cl)c(Cl)c2)on1)N1CCCCC1	22.4µM*	1µM*	4.26µM*	-6.4%	2.82µM*
CC1=C(C(=O)Nc2c(C)cc(C)cc2C)C2(CCN(C(C)C)CC2)OC1=O	/	/	0.6%	/	/
CCc1sc(C(=O)Nc2nc(C)cs2)cc1C	/	?	1.9µM*	/	1.26µM*
NNc1nc2c(-c3ccc(F)cc3)nnn2c2ccccc12	5.01µM*	2.82µM*	4.78µM*	?	3.98µM*
Cc1cc2oc(=O)c(CC(=O)O)c(C)c2c2occ(-c3ccccc3)c12	21.1%	/	6.01µM*	/	/
Cc1ccc2oc(=O)c(/C=C(\O)c3ccccc3)nc2c1	14.5%	-2.1%	?	2.2%	0.0%
CN(C)c1ccc(C(=O)NCC2CCCO2)cc1 (centres undefined)	25.1µM*	27.9%	?	-4.1%	?
Cc1ccc2oc(-c3ccc(C)c(NC(=O)C(C)(C)Oc4ccc(Cl)cc4)c3)nc2c1	?	/	3.79µM*	/	/
CCOC(=O)c1[nH]c2c(c1Cc1ccccc1OC)C(=O)CC(c1ccccc1)C2 (centres undefined)	5.5%	/	-12.4%	/	/
CN(Cc1cccnc1)C(=O)c1ccc2nc(Cc3ccccc3F)oc2c1	/	?	23.9µM*	/	26.7%
Cc1cccc(C)c1NC(=O)c1cccc(COc2cc(Cl)ccc2Cl)c1	12.6µM*	15.6%	-6.5%	1.6%	15.1%
COc1cc(NC(=O)c2cc(-c3ccc4c(c3)OCO4)on2)cc(OC)c1OC	3.2%	-27.9%	1.9%	/	-33.4%
Cc1cnc(NC(=O)c2ccc(-c3nc4ccccc4s3)o2)s1	0.3%	13.4%	16.9µM*	2.3%	29.8%
COc1ccc(-c2nc(SCC(=O)Nc3cc(C)on3)n[nH]2)cc1	-10.8%	0.5%	21.3µM*	-4.5%	-0.4%
CC1=CC2=NC(=O)/C(=C\c3cc(C)n(-c4cccc(Cl)c4)c3C)C(=N)N2O1	-21.9%	1.0%	?	1.8%	0.8%
COc1ccc2nc(-c3ccccn3)[nH]c2c1	/	2µM*	6.75µM*	/	1.26µM*
CCOC(=O)Nc1ccc2c(c1)N(C(=O)N1CCN(C)CC1)c1ccccc1CC2	/	-6.2%	?	-16.1%	-1.2%
COc1ccccc1OCCCn1c(C2CC(=O)N(c3ccccc3Cl)C2)nc2ccccc21 (centres undefined)	17.5%	/	16.9µM*	/	/
Cc1cc2c(=O)oc(-c3ccc(F)cc3)nc2s1	/	-6.0%	0.1%	-2.6%	-5.7%
CC1CCc2sc(C(=O)NN)cc2C1 (centres undefined)	/	7.4%	?	/	4.6%
Cc1ccc(OCC(=O)Nc2ccc(OCc3cc(=O)n4cccc(C)c4n3)cc2)cc1C	/	/	-1.7%	/	/
COc1ccc(N(CC(=O)N2CCc3ccccc3C2)S(=O)(=O)c2ccc(C)cc2)cc1Cl	-12.2%	/	-11.7%	/	/
CCc1ccccc1NC(=O)CC(c1ccc(F)cc1)N1Cc2ccccc2C1=O (centres undefined)	/	/	6.4%	/	/
CCN(c1ccc(NC(=O)COC(=O)c2ccc3ccccc3n2)cc1)C(C)C	-12.3%	-1.5%	15.1µM*	-6.3%	-3.2%
O=C(Nc1ccc2ccccc2c1)c1cn(-c2ccccc2)nc1-c1cccs1	-12.4%	24.7%	6.01µM*	-1.3%	-3.2%
SMILES	SMN2 splice enh	Rab9 prom act	FLuc counter	KinaseGlo FLuc	NPC1 promoter act
CCC(=O)N1CCc2cc(Br)cc(S(=O)(=O)N3CCCC(C(=O)Nc4ccc(C(C)C)cc4)C3)c21 (centres undefined)	-5.2%	/	-6.2%	/	/
COc1cc(NC(=O)c2ccc(Cl)cc2)c2ncccc2c1	/	-5.0%	?	/	6.1%
COc1ccc2oc(C(=O)N3CCCc4ccccc43)c(C)c2c1	/	?	19µM*	/	?
O=[N+]([O-])c1nn(-c2ccc3c(c2)OCCO3)n(O)c1=NCCC1=CCCCC1	?	3.55µM*	?	0.1%	?
Cc1ccc(-c2cc(C(=O)N/N=C/c3c[nH]c4ccccc34)[nH]n2)cc1	-6.0%	-16.8%	10.7µM*	0.5%	-19.1%
O=S(=O)(Nc1cccc(-c2ccc(N3CCCCCC3)nn2)c1)c1cccc(F)c1	/	3.16µM*	2.39µM*	/	3.16µM*
CCN(c1ccccc1)S(=O)(=O)c1ccc(NC(=O)c2cc(=O)c3c(C)cc(C)cc3o2)cc1	6.8%	/	-0.9%	/	/
C=C1C=C(C(F)F)n2ncc(C(=O)Nc3ccccc3OCC)c2N1	/	/	0.4%	/	/
O=c1oc2ccccc2cc1-c1cn2cc(Cc3ccccc3F)sc2n1	0.7%	/	0.338µM*	/	/
Cc1cc2ccc(OC(=O)c3ccc(N=C(N)N)cc3)cc2oc1=O	1.3%[9.22 µM]	/	/	-6.3%[7.66 µM]	/
Cc1cccc(CCNC(=O)C2CCN(c3nc4ccccc4nc3C(F)(F)F)CC2)c1	/	/	-0.7%	/	/
CC(C)OC(=O)COc1ccc(-c2ccccc2)cc1	6.5%	2.5%	12µM*	-4.0%	-0.2%
Cc1ccccc1-c1nc2cc(N)ccc2o1	6.31µM*	0.355µM*	2.39µM*	-10.5%	0.891µM*
CCOc1ccc(NC(=O)NCc2cccnc2)cc1	/	2.8%	-0.5%	7.4%	-7.6%
NS(=O)(=O)c1ccc(NC(=O)COC(=O)COc2cccc(C(F)(F)F)c2)cc1	/	-3.7%	13.5µM*	/	-6.9%
CC1(C)CC(N=C=O)CC(C)(CN=C=O)C1 (centres undefined)	9.3%	/	/	/	/
CC1CCCN(C(=O)COc2ccc(NC(=O)c3cccs3)cc2)C1 (centres undefined)	-19.8%	13.1%	9.53µM*	8.3%	12.9%
COc1ccc(NC(=O)c2cc(-c3ccccc3Cl)on2)cc1OC	/	13.9%	7.57µM*	/	14.1%
CCOc1ccccc1NC(=O)Cn1c(=O)n(-c2ccccc2)c(=O)c2c1c1cc(C)ccc1n2C	/	/	1.0%	/	/
O=C(c1ccc2oc(CCc3ccccc3)nc2c1)N1CCC(O)CC1	/	1µM*	10.7µM*	/	1.26µM*
O=C(O)Cn1c(=O)cnc2ccccc21	-7.0%	-4.6%	-0.4%	-3.4%	-5.6%
NC(=O)c1sc(=S)n2c1[nH]c(=O)c1sccc12	25.2%	2.0%	?	4.0%	0.2%
COc1ccc(OCc2cc(C(=O)N(C)Cc3nccn3C)no2)c2ccccc12	/	-0.1%	6.3%	/	-3.1%
Cc1ccc(C2=NNC(=Nc3ccc(F)cc3)SC2)cc1	-1.2%	17.9%	16.9µM*	0.1%	29.6%
O=C(Nc1nc2ccccc2[nH]1)c1ccc(Cl)c(S(=O)(=O)N2CCCC2)c1	-18.7%	27.7%	12µM*	-4.7%	?
CCOc1ccc(OCc2ccc(C(=O)N(CC)CC)cc2)cc1	23.9%	?	15.1µM*	-0.6%	?
O=C(Cc1ccccc1)Nc1ccc(N2CCCCC2)cc1	11.2µM*	?	6.01µM*	-6.3%	1.78µM*
O=C(c1cc(Sc2ccc(Cl)cc2)nc2ccccc12)N1CCN(c2ccccn2)CC1	-39.3%	-5.1%	-4.6%	1.9%	-1.7%
Cc1ccc(C2C=NN(c3ccccc3)C2=O)cc1 (centres undefined)	/	?	12µM*	-2.6%	15.7%
Cc1cc(/C=C(\C#N)C(=O)NCc2ccco2)c(C)[nH]1	?	21.0%	?	7.0%	2.1%
